Laboratory results as given in PubChem BioAssay (NCI).
About 83,000 compounds went through this panel and 20% of them were active in at least one assay; those are over-represented in the sample as a whole.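 How to read the values: 0–100, growth inhibition (40 = 60% inhibited); 0, no net growth; -100 to 0, cell death (-40 = 40% of starting cells died; -100 = all dead).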 Values without a mark were called inactive. Active and inactive are the calls of the source. How the source made its calls: active means growth percent below 10; inactive means the rest.

Key:
Assay in all cases: NCI-60 one-dose screen, 48 h (100 = growth as untreated, 0 = no growth, -100 = all killed)
Conditions in all cases: 10 µM unless noted
T-47D breast = tested on: T-47D breast
BT-549 breast = tested on: BT-549 breast
MDA-MB-435 melanoma = tested on: MDA-MB-435 melanoma
SW-620 colon = tested on: SW-620 colon
MCF7 breast = tested on: MCF7 breast
HCT-116 colon = tested on: HCT-116 colon
HCC-2998 colon = tested on: HCC-2998 colon
KM12 colon = tested on: KM12 colon
MDA-MB-468 breast = tested on: MDA-MB-468 breast

SMILES | growth (T-47D breast) | growth (BT-549 breast) | growth (MDA-MB-435 melanoma) | growth (SW-620 colon) | growth (MCF7 breast) | growth (HCT-116 colon) | growth (HCC-2998 colon) | growth (KM12 colon) | growth (MDA-MB-468 breast)
Cn1cc(-c2nnc(N)nc2-c2c[nH]c3ccc(Br)cc23)c2cc(Br)cnc21 | 47.7% | 50.2% | 33.6% | 75.1% | 29.8% | 44.8% | 72.7% | 49.3% | 25%
CN(C)c1nc(NCCNS(=O)(=O)c2ccc(C3=Nc4c(N)nc(N)nc4NC(c4ccccc4)C3)cc2)nc(Nc2ccc(F)cc2)n1 (stereo unspecified) | 39.8% | 29.1% | 41.6% | 49.9% | 17.3% | 32.7% | 31.9% | 33.8% | -35.8% (active)
COc1cc(C2CC(c3cc(OC)c(OC)c(OC)c3)=NN2c2ccccc2)ccc1OCc1ccc(C)cc1 (stereo unspecified) | 79.9% | 103% | 97% | 94.3% | 81.3% | 80.6% | 110% | 96.9% | 92.2%
COc1cc2c(c(OC)c1OC)C(=O)CC(c1cccc(NC(=O)c3cccc([N+](=O)[O-])c3)c1)O2 (stereo unspecified) | 18.6% | -7.24% (active) | -16.8% (active) | 34.9% | 12.3% | 16.4% | 76.4% | 2.26% (active) | 8.62% (active)
C=CC[N+](C)(C)CCn1c2ccccc2c2nc3cc(C)c(C)cc3nc21 | 99.9% | 54.6% | 99.6% | 94.6% | 80% | 98.4% | 96.2% | 99% | -2.23% (active)
C#C[C@]1(O)CC[C@H]2[C@@H]3CC=C4c5sc(-c6ccc([N+](=O)[O-])cc6)nc5CC[C@]4(C)[C@H]3CC[C@@]21C | 24.9% | 36.8% | 26.7% | -12.5% (active) | 0.614% (active) | 0.46% (active) | -49.2% (active) | -27.1% (active) | -17.8% (active)
COc1cc2nc(SCc3ccccc3)n(-c3ccc(Cl)cc3)c(=O)c2cc1OC | 45% | 0.336% (active) | 30.3% | 9.44% (active) | 14.7% | -41% (active) | 20.3% | 40.5% | -10.9% (active)
CC1(c2cc3cc(Cl)ccc3oc2=O)NC(=O)c2c(/C=C/C(=O)OC3CC4CCC3(C)C4(C)C)cccc2N1 (stereo unspecified) | 24.4% | 59.3% | 81% | 73% | 37.4% | 40.4% | 82.6% | 64.8% | -6.79% (active)
Cc1ccc(-c2nc(C#N)c(S(=O)(=O)N3CCN(S(=O)(=O)c4ccc(Cl)cc4)CC3)o2)cc1 | 92.1% | 99.8% | 94.8% | 109% | 75.8% | 84.9% | 106% | 109% | 61.9%
CCOC(=O)C1=C(N)N(c2ccccc2)C2=C(C(=O)CC(C)(C)C2)C1c1ccc([N+](=O)[O-])cc1 (stereo unspecified) | 91.2% | 102% | 102% | 96.9% | 83.8% | 83.8% | 100% | 99.5% | 96.1%
CCOC(=O)/C=C/c1cccc2c1C(=O)NC(C)(c1cc3cc(Cl)ccc3oc1=O)N2 (stereo unspecified) | 16.3% | 24.7% | 42.1% | 40.9% | 26.5% | 17.6% | 38.7% | 26% | 3.88% (active)
CC1[C@H]2[C@H](C[C@H]3[C@@H]4CC=C5c6sc(Nc7ccccc7F)nc6CC[C@]5(C)[C@H]4CC[C@@]32C)O[C@]12CC[C@@H](C)CO2 (stereo partly specified) | -60.2% (active) | 55.2% | -83.5% (active) | -75.4% (active) | -66.8% (active) | -94.3% (active) | -82.1% (active) | -90.7% (active) | -63.1% (active)
Cc1ccc(C(=O)CSc2nc3ccc(F)cc3c(=O)n2-c2ccc(Cl)cc2)cc1 | 96.5% | 1.44% (active) | 76.1% | 75% | 65.2% | 24.4% | 81.3% | 96.3% | 44.7%
CC(C)c1sc(NC(=O)c2cc(NC(=O)c3cc(NC(=O)c4cscn4)cn3C)cn2C)nc1C(=O)NCCCN(C)C | 13% | -7.36% (active) | 2.17% (active) | 20.5% | 24.5% | -79.5% (active) | -74.9% (active) | 59.2% | -62.7% (active)
